The values that follow come from ChEMBL document CHEMBL1961873, “Compounds: GSK PKIS; Assays: Nanosyn kinase panel” (2012).

Molecules are shown by their SMILES.

For experiment [1], the target named is T1, Tyrosine-protein kinase receptor TYRO3 (Homo sapiens) (UniProt Q06418).
T1 sequence (whole entry): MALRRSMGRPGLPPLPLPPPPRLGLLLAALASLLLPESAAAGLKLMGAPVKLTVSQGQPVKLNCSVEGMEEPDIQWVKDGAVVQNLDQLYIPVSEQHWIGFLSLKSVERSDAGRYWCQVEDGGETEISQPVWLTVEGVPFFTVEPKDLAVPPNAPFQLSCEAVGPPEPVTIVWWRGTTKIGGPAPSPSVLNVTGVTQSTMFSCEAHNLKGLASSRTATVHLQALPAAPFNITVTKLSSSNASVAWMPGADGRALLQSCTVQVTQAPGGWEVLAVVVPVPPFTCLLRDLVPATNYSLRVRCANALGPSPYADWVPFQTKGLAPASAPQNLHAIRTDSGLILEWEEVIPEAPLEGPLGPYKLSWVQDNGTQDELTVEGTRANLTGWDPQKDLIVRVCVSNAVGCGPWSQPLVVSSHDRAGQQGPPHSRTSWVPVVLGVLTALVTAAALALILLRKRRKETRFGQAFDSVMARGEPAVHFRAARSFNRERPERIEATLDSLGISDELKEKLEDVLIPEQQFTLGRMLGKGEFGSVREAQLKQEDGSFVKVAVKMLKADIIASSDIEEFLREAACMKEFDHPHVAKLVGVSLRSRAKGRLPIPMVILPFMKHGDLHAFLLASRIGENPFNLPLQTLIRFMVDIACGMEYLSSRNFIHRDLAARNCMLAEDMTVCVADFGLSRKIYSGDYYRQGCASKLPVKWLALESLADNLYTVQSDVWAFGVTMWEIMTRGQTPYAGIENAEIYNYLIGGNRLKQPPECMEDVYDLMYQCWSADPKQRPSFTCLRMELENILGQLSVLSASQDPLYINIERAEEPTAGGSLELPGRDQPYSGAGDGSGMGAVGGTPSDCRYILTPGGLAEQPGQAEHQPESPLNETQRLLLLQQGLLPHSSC
The note with it: at 1 µM.

Experiment [2] concerns the target Tyrosine-protein kinase Yes (Homo sapiens) (UniProt P07947). The note with it: at 0.1 µM.
The target is the same in experiment [3]. The note with it: at 1 µM.
For experiment [4], the target named is T2, Tyrosine-protein kinase ZAP-70 (Homo sapiens) (UniProt P43403).
T2 sequence (whole entry): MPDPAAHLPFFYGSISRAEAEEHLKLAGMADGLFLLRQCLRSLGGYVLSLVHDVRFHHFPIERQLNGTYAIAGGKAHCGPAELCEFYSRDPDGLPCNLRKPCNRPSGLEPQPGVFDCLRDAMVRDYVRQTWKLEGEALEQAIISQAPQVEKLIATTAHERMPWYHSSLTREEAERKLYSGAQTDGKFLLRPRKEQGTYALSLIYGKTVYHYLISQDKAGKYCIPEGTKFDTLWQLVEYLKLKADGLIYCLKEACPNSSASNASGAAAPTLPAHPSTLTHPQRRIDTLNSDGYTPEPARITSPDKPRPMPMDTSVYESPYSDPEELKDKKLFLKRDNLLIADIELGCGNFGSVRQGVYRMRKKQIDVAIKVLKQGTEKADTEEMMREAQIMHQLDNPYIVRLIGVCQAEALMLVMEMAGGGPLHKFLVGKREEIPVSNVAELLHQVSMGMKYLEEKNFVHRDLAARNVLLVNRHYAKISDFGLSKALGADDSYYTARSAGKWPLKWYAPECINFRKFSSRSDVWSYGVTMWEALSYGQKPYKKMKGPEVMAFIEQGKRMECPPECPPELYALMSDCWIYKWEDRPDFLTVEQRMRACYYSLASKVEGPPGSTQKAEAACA
The note with it: at 1 µM.

In experiment [5] the target is Serine/threonine-protein kinase B-raf (Homo sapiens) (UniProt P15056). The settings on record: at 0.1 µM.
Sequence of Serine/threonine-protein kinase B-raf (Homo sapiens) (P15056 whole entry): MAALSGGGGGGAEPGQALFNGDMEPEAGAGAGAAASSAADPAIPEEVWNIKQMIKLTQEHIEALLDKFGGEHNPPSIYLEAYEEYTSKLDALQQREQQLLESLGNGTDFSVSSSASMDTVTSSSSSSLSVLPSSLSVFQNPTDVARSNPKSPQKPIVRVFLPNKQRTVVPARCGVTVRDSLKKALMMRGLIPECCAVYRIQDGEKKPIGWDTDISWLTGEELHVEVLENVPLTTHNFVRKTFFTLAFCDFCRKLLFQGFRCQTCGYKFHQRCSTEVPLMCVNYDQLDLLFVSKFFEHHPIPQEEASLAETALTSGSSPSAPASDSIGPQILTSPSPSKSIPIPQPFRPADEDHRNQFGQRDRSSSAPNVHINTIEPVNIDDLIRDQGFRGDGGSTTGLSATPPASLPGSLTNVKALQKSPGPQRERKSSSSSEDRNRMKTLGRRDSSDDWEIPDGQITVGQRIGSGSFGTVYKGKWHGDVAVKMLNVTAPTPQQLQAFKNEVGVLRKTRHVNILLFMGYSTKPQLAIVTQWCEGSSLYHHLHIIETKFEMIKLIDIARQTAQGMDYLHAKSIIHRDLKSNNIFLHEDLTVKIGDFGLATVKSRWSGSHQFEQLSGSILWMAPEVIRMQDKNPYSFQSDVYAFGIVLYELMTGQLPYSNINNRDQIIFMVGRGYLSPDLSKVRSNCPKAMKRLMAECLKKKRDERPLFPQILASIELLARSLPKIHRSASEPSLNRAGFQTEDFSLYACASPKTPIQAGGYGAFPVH
The target is the same in experiment [6]. The note with it: at 1 µM.
The subject of experiment [7] is Serine/threonine-protein kinase B-raf (Homo sapiens), P15056 [V600E]. The settings on record: at 0.1 µM.
Experiment [8] shares this test system. The note with it: at 1 µM.
Experiment [9] concerns the target RAF proto-oncogene serine/threonine-protein kinase (Homo sapiens) (UniProt P04049). The settings on record: at 0.1 µM.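 Also: values are mean CRAF kinase inhibition from profiling of the GSK Published Kinase Inhibitor Set.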
For experiment [10], the target named is T2, Tyrosine-protein kinase ZAP-70 (Homo sapiens). The settings on record: at 0.1 µM.

Sequence of Tyrosine-protein kinase Yes (Homo sapiens) (P07947 2-543 limits assumed): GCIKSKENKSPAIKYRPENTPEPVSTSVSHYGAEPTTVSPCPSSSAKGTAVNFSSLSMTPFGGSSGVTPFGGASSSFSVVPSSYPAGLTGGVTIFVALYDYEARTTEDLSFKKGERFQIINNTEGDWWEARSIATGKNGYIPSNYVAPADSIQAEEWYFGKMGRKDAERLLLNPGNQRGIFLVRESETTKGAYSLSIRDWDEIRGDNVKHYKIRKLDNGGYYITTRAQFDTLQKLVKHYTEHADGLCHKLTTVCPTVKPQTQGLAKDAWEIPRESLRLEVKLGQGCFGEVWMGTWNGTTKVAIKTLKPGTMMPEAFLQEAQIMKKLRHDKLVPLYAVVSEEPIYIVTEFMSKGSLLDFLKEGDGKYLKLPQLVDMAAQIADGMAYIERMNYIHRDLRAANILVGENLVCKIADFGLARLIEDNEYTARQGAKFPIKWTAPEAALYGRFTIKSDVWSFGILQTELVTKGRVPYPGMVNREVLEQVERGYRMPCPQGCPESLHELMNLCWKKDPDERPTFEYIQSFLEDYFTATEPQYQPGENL
Sequence of RAF proto-oncogene serine/threonine-protein kinase (Homo sapiens) (P04049 whole entry): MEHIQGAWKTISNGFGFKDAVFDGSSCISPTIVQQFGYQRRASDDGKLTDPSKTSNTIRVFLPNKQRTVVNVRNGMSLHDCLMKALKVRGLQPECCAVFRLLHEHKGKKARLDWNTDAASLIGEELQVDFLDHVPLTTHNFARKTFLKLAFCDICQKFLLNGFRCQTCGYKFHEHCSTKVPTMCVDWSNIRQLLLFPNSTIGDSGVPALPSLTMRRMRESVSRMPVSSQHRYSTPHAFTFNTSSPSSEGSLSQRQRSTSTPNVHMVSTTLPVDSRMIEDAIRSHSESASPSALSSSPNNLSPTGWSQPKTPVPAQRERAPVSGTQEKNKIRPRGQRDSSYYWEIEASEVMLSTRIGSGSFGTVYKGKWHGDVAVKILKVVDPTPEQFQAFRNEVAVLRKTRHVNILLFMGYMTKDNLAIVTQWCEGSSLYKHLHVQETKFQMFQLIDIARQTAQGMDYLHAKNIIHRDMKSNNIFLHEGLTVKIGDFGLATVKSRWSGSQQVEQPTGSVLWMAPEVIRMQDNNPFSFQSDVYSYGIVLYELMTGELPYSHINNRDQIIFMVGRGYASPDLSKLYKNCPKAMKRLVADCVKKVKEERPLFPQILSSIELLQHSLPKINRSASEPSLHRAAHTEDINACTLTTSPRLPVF
Sequence of Serine/threonine-protein kinase B-raf (Homo sapiens), P15056 [V600E] (P15056 whole entry V600E): as the sequence (P15056 whole entry) above, with V600E counted along it

As a reminder, the inhibition is the change of the read-out against control, counted positive when it falls. For the compound `COc1cc2ncn(-c3cc(OCc4ccccc4S(C)(=O)=O)c(C#N)s3)c2cc1OC`, the inhibition in [1] worked out at 20.1%; in experiment [2] it was 8.67%; in experiment [3], 39.2%; in experiment [4], 4%; in experiment [5], 5.38%; in experiment [6] it was 8.14%. Besides, the inhibition in [7] was 4.97%; in experiment [8], 6.91%; in experiment [9] it was 5.23%.
Turning to `Cc1ccc2c(-c3ccnc(Nc4cccc(C(F)(F)F)c4)n3)c(-c3ccccc3)nn2n1`, the inhibition in experiment [1] amounted to 17.5%; in experiment [2], 53.8%; in experiment [3], 91.8%; in experiment [10], 0.09%; in [4], 2.06%; in [5] it was 6.35%. Also, the inhibition in [6] is 14.1%; in [7], 4.17%; in experiment [8] it was 8.85%; in experiment [9], 4.15%.
As for `ON=C1CCc2cc(-c3nc(C4CCNCC4)[nH]c3-c3ccncc3)ccc21`, the inhibition in experiment [1] was 1.37%; in experiment [2], -1.71%; in [3], 0.86%; in experiment [10], 1.57%; in experiment [4], 1.96%; in experiment [9] it was -7.53%.
Take `NS(=O)(=O)c1cccc(-c2cc3ccncc3cc2OCc2ccccc2)c1`: the inhibition came out at 3.23% in experiment [1]; 0.88% in experiment [2]; 2.73% in experiment [3]; 2.48% in [10]; 4.15% in experiment [4]; 6.76% in [5]. For the same compound, the inhibition in [6] came out at 6.57%; in experiment [7], 5.8%; in experiment [8], 5.78%; in experiment [9], 2.97%.
Take `Cc1ccc(O)cc1Nc1ccnc2ccc(S(C)(=O)=O)cc12`: the inhibition in experiment [1] came to 19.1%; in [2] it was 89.3%; in experiment [3] it was 99%; in experiment [10], 2.4%; in experiment [4], 1.31%; in experiment [5], 15.3%. Also, the inhibition was 32.5% in experiment [6], 13.8% in experiment [7], 26% in [8] and -4.03% in experiment [9].
Turning to `O=S(=O)(CCOCc1ccc(-c2ccc3ncnc(Nc4ccc(OCc5cccc(F)c5)c(Cl)c4)c3c2)o1)c1ccccc1`, the inhibition in experiment [1] was -0.33%; in experiment [2], -1.93%; in experiment [3] it was 2.61%; in [10] it was -5.44%; in [4], 0.81%; in experiment [5], 2.33%. Further, the inhibition in experiment [6] was 3.21%; in experiment [7], 2.43%; in [8], 3.05%; in experiment [9], -0.94%.
Take `CN(C)C(=O)O[C@H]1CN[C@H](C#Cc2cc3ncnc(Nc4ccc(OCc5cccc(F)c5)c(Cl)c4)c3s2)C1`: the inhibition in [1] was found to be 2.13%; in experiment [2] it was 1.37%; in experiment [3], 3.86%; in [10] it was 0.97%; in experiment [4], 3.33%; in [5], 3.09%. Moreover, the inhibition in experiment [6] amounted to 6.19%; in experiment [7], 3.55%; in experiment [8], 5.77%; in [9] it was 3.11%.
For the compound `CCS(=O)(=O)c1ccc(OC)c(Nc2ncc(-c3cccc(OC)c3)o2)c1`, the inhibition in [1] is 40.6%; in experiment [2], 34.5%; in experiment [3], 80.2%; in experiment [10], -1.53%; in experiment [4], -2.95%; in experiment [5], 1.82%. Further, the inhibition was found to be 5.54% in experiment [6], 1.52% in experiment [7], 4.88% in [8] and 5.24% in experiment [9].
For `CCOc1nccc2c1nc(-c1nonc1N)n2CC`, the inhibition worked out at 5.64% in experiment [1]; 2.27% in [2]; 6.31% in experiment [3]; 2.73% in experiment [10]; 1.9% in experiment [4]; 2.88% in [5]. Further, the inhibition in experiment [6] is 2.64%; in experiment [7], 3.44%; in experiment [8], 2.45%; in [9], -1.34%.
Regarding `Nc1nccc(-c2c(-c3ccc(F)cc3)nn3cc(C(F)(F)F)ccc23)n1`, the inhibition in experiment [1] is 1.24%; in [2], 0.91%; in experiment [3] it was 1.92%; in experiment [10], -0.68%; in [4], -1.16%; in experiment [5], 0.06%. Moreover, the inhibition was 0.3% in experiment [6], 0.14% in experiment [7], -0.28% in experiment [8] and -3.59% in [9].
For the compound `NS(=O)(=O)c1cccc(Nc2cc(-c3ccc(F)cc3)n[nH]2)c1`, the inhibition in experiment [1] was 19.7%; in [2], 2.67%; in experiment [3], 12.1%; in experiment [10], 1.39%; in [4], 2.54%; in experiment [5], 5.14%. In addition, the inhibition in [6] was determined as 4.96%; in experiment [7], 3.81%; in [8], 5.31%; in [9], 0.49%.
As for `COC(=O)c1ccc2c(c1)C(=Cc1cc(Br)c(O)c(Br)c1)C(=O)N2`, the inhibition in experiment [1] came out at 12.4%; in experiment [2] it was 0.08%; in [3], 12.2%; in [10] it was 3.31%; in experiment [4], 5.41%; in experiment [5], 9.11%. The inhibition in experiment [6] amounted to 19.7%; in experiment [7], 7.27%; in experiment [8] it was 18.2%; in experiment [9], 3.01%.
Consider `O=C(Nc1ccc(Oc2ccc3[nH]c(NC(=O)c4ccco4)nc3c2)cc1)Nc1cc(C(F)(F)F)ccc1F`, for which the inhibition was 37.4% in [1]; 0.93% in [2]; 21.9% in experiment [3]; -9.02% in experiment [4]; 4.64% in [5]; 60.7% in [6]. The inhibition in [7] was 3.75%; in experiment [8], 72.5%; in experiment [9], -0.98%.
For `Cc1nc(-c2ccccc2)n2nc(NCCCN3CCOCC3)ncc12`, the inhibition in experiment [1] was 2.63%; in experiment [2], 0.53%; in [3], 6.58%; in experiment [10], 0.35%; in [4], 0.63%; in [5] it was 3.54%. Further, the inhibition amounted to 7.13% in experiment [6], 4.13% in experiment [7], 4.57% in experiment [8] and 8.88% in experiment [9].
With `Cc1ccc(C(=O)NC2CC2)cc1-c1ccc2[nH]ncc2c1`, the inhibition in [1] is -0.85%; in [2] it was -1.92%; in experiment [3] it was -0.56%; in experiment [10] it was -3.94%; in experiment [4] it was -1.58%; in [5] it was -6.03%. For the same compound, the inhibition was -6.48% in experiment [6], -3.87% in experiment [7], -3.07% in [8] and -2.17% in experiment [9].
Turning to `Cc1cc(-c2ccccn2)cc(C)c1/C=C/c1cncc(-c2nn[nH]n2)c1`, the inhibition in experiment [1] was 0.93%; in [2], 1.13%; in experiment [3] it was 11.4%; in [10], 3.62%; in experiment [4], -2.29%; in [5] it was 5.62%. Also, the inhibition in experiment [6] was determined as 12.4%; in [7] it was 4.7%; in [8] it was 5.23%; in [9] it was 1.48%.
For the compound `Nc1nccc(C#Cc2cncnc2Nc2ccc(OCc3cccc(F)c3)c(Cl)c2)n1`, the inhibition in [1] was 3.66%; in experiment [2], -0.62%; in [3], 5.85%; in experiment [10], 1.97%; in experiment [4] it was 3.29%; in [5], 3.49%. In addition, the inhibition was 6.72% in [6], 3.75% in experiment [7], 5.29% in experiment [8] and -0.89% in experiment [9].
